Compound activity (PubChem BioAssay)
TLR9-MyD88 block: TLR9-MyD88 interaction inhibition | Q9NR96+Q99836 | CHO BLA complementation TLR9-MyD88, CCF4 FRET ratio | inhibition, % at 4.98 µM | 340,000 tested, 0.21% active;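 active = inhibition above the mean over all tested compounds plus 3 SD, cut at about 21% in these data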
Myeloid diff MLP: myeloid differentiation induction; ER-HoxA9 myeloid progenitors, lysozyme-GFP differentiation, flow cytometry; calls only at 10 µM; 360,000 tested, 1% active; AID 624256;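 active = normalized GFP-positive differentiation at or above the plate's own cutoff, the solvent-only control mean plus 3 SD; inconclusive = no clear call, values can overlap the other calls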;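 also: cells exposed to compound for four days before flow analysis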
TLR4-MyD88 BLA: blocks binding of human TLR4 to MyD88. HeLa CL3-4 TLR4/MyD88 BLA complementation, FRET ratio. 200,000 tested, 0.18% active. inhibition, % at 8.4 µM. O00206+Q99836; in the data active = inhibition above about 25%
NOD2 RIPK2 PPI: NOD2-RIPK2 protein interaction inhibition; 360,000 tested, 0.38% active; O43353; CHO BLA complementation NOD2-RIPK2, CCF4 ratio; inhibition, % at 4.98 µM; in the data active = inhibition above about 21%
ABCB6 inh 2: inhibitors of human ABC transporter ABCB6 | fluorescence ratio to DMSO, % at 10 µM | K562-ABCB6 porphyrin accumulation, flow cytometry, 1 h; hits give low values | 360,000 tested, 0.19% active | Q9NP58;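 active = fluorescence ratio to DMSO below 75%, the collection mean minus 3 SD; inconclusive = too few cells collected in the well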;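 also: signal is porphyrin accumulated inside mitochondria; lower ratio means ABCB6 inhibition with less porphyrin fluorescence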
TLR9-MyD88 cf: confirmation of human TLR9-MyD88 binding inhibitors; shares compounds with TLR9-MyD88 block; CHO TLR9/MyD88 BLA complementation, CCF4 FRET ratio; inhibition, % at 4.98 µM; 680 tested, 51% active;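 active = mean inhibition across three repeats above about 21% taken from the earlier screen, limit read from the data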;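 also: blue over green emission ratio reports constitutive TLR9 MyD88 association via BLA complementation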
BLA counter-1: beta-lactamase reporter inhibition, counter-screen artifact; CHO-BLA cells, CCF4 FRET ratio, BLA reporter; shares compounds with TLR9-MyD88 block; inhibition, % at 4.98 µM; 680 tested, 7% active;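 active = mean inhibition above a 50% cutoff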;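 also: counterscreen of TLR9-MyD88 hits on CMV-driven BLA in CHO-K1 cells; higher means less blue over green ratio so more BLA blockade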
TLR9 CHO tox: CHO cell toxicity counter-screen for TLR9-MyD88 inhibitors. 680 tested, 39% active. inhibition, % at 4.98 µM. TLR9-MyD88 CHO cells cytotoxicity, luminescence. AID 588336. shares compounds with TLR9-MyD88 block; in the data active = inhibition above about 11%
NOD2-RIPK2 conf: NOD2-RIPK2 interaction inhibition confirmed; CHO cells, NOD2-RIPK2 BLA complementation, CCF4 FRET; inhibition, % at 4.98 µM; shares compounds with NOD2 RIPK2 PPI; 1,200 tested, 70% active; AID 624370;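 active = mean inhibition across replicates above a set limit taken from the earlier primary screen, cut at about 21% in these data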
BLA counter-2: NOD2-RIPK2 counterscreen BLA reporter activity; shares compounds with NOD2 RIPK2 PPI; CHO BLA reporter, CCF4 FRET ratio; inhibition, % at 4.98 µM; 1,200 tested, 57% active; AID 624371;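 active = mean inhibition above the low-control mean inhibition plus three low-control SD, cut at about 11% in these data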
Numbers stand for hits; 0 = inactive; ? = inconclusive; - = no result given; + = active, no number. Compounds with a hit are over-represented: about 1.7% of the library has one in this group of screens.

SMILES | TLR9-MyD88 block | Myeloid diff MLP | TLR4-MyD88 BLA | NOD2 RIPK2 PPI | ABCB6 inh 2 | TLR9-MyD88 cf | BLA counter-1 | TLR9 CHO tox | NOD2-RIPK2 conf | BLA counter-2
Cc1cc(=O)oc2cc(OC(=O)c3cncc(Br)c3)ccc12 | 0 | 0 | 0 | 0 | 0 | - | - | - | - | -
COC(=O)c1c(-c2ccc(N(C)C)cc2)sc2ccc(OC)cc12 | 28 | 0 | - | 38 | 0 | 35 | 0 | 0 | 49 | 66
CCN(CC)c1ccc(/C=C/C(=O)C2C(=O)C=C(C)OC2=O)cc1 (centres undefined) | 21 | + | 0 | 23 | 0 | 36 | 0 | 11 | 28 | 47
Cc1ccsc1CN(C(=O)c1ccc([N+](=O)[O-])cc1)C1CCS(=O)(=O)C1 (centres undefined) | 0 | - | - | 0 | 0 | - | - | - | - | -
COc1ccc2c(c1OC)C(=O)OC2 | 0 | 0 | 0 | 0 | 0 | - | - | - | - | -
Cc1cc(NC(=O)c2csc([C@@H]3O[C@H](CO)[C@H](O)[C@H](O)[C@H]3O)n2)n(C)n1 | - | 0 | - | 0 | 0 | - | - | - | - | -
O=C1c2cccc3cccc(c23)C(=O)N1Cc1cccnc1 | 0 | 0 | - | 0 | 0 | - | - | - | - | -
COC(=O)c1ccc(CSc2nc3ccc(Cl)cc3[nH]2)o1 | 0 | 0 | 0 | 0 | 0 | - | - | - | - | -
CCC1(O)C(=O)OCc2c1cc1n(c2=O)Cc2cc3cc(O)ccc3nc2-1 (centres undefined) | 29 | ? | - | 26 | 0 | 0 | 0 | 63 | 42 | 33
OC(Cc1ccnc2ccccc12)C(Cl)(Cl)Cl (centres undefined) | 0 | 0 | - | 0 | 0 | - | - | - | - | -
COc1ccc(/C=C(\C#N)C(=O)OCC(=O)NCc2ccc(Cl)cc2)cc1 | - | - | 0 | - | - | - | - | - | - | -
CCOc1c(C)cnc2c1c(=O)n(Cc1ccccc1F)c(=O)n2C | 0 | 0 | - | 0 | 0 | - | - | - | - | -
O=[N+]([O-])c1c(Nc2ccccc2O)cc(Cl)c2nonc12 | 32.6 | ? | - | 83.3 | 0 | 56.2 | 0 | 99.7 | 96.9 | 0
COC(=O)c1cccc(Nc2nc(-c3cccnc3)nc3ccccc23)c1 | 0 | 0 | - | 0 | 0 | - | - | - | - | -
COc1ccccc1CNC(=O)CCN1C(=O)c2ccccc2C1=O | 0 | 0 | - | 0 | 0 | - | - | - | - | -
COc1cccc(NC(=O)c2nc(S(C)(=O)=O)ncc2Cl)c1 | 45 | 0 | - | 74 | 0 | 42 | 0 | 100 | 67 | 32
O=c1c(Cl)c(Cl)cnn1Cc1nnc(-c2ccccc2Br)o1 | 21.0 | ? | 0 | 27.0 | 0 | 29.2 | 0 | 100.8 | 45.5 | 10.7
Cc1ccccc1Nc1cccc2nonc12 | 46 | 0 | 0 | 41 | 0 | 22 | 0 | 0 | 53 | 57
COc1ccccc1N(C(C)=O)C1=C(Cl)C(=O)c2ccccc2C1=O | 65 | - | - | 90 | 0 | 86 | 0 | 102 | 96 | 51
CCN(CC)c1ccc(/C=C2/SC(=O)N(C(C)C)C2=O)o1 | 31 | + | 0 | 65 | 0 | 0 | 0 | 61 | 27 | 15
O=C(NNC1=NCCC1)c1ccc(Br)cc1 | 0 | 0 | 0 | 0 | 0 | - | - | - | - | -
O=C1OCc2cc(NC(=O)C3CCCO3)ccc21 (centres undefined) | 0 | 0 | 0 | 0 | 0 | - | - | - | - | -
NNc1nc2cc3c(cc2s1)OCCO3 | 0 | 0 | - | 0 | 0 | - | - | - | - | -
Cc1cc(Cl)c(S(=O)(=O)Nc2ccon2)cc1OCC(=O)NC1CCCCC1 | 0 | 0 | 0 | 0 | 0 | - | - | - | - | -
Nc1cc2sc(-c3ccc(C(=O)O)cc3)nc2cc1Cl | 24 | 0 | 0 | 35 | 0 | 0 | 0 | 14 | 32 | 40
SMILES | TLR9-MyD88 block | Myeloid diff MLP | TLR4-MyD88 BLA | NOD2 RIPK2 PPI | ABCB6 inh 2 | TLR9-MyD88 cf | BLA counter-1 | TLR9 CHO tox | NOD2-RIPK2 conf | BLA counter-2
Cc1ccc(/C=C2\Oc3c(ccc(O)c3CN3CCN(CCO)CC3)C2=O)cc1 | 22 | 0 | 0 | 28 | 0 | 0 | 0 | 0 | 24 | 28
O=C(NCCc1ccccc1)c1cccc(NC(=O)C2CCC2)c1 | 0 | 0 | - | 0 | 0 | - | - | - | - | -
CCOc1ccc(-c2cc(C(=O)N3CCN(c4ccccn4)CC3)c3ccccc3n2)cc1 | 0 | ? | 0 | 0 | 0 | - | - | - | - | -
O=C(CS(=O)c1ccc(Br)cc1)N1CCOCC1 (centres undefined) | 0 | 0 | - | 0 | 0 | - | - | - | - | -
O=C(C#Cc1ccccc1)c1ccco1 | 30 | ? | - | 78 | 0 | 48 | 0 | 97 | 83 | 18
COc1cc(OC)cc(N(C(=O)CNC(=O)c2cccs2)C(C(=O)NCC2CCCO2)c2ccccc2)c1 (centres undefined) | 0 | 0 | - | 0 | 0 | - | - | - | - | -
COc1ccc(OC)c(C=Cc2ccc([N+](=O)[O-])cc2)c1 | 34 | 0 | - | 43 | 0 | 26 | 0 | 0 | 46 | 53
COc1cc(/C=C/c2ccc3c(Br)cc(Br)c(O)c3n2)ccc1O | 25.6 | 0 | - | 34.3 | 0 | 27.7 | 0 | 49.0 | 44.6 | 55.0
Nc1cccc2c1C(=O)N(CCOc1ccc(F)cc1)C2=O | 23 | 0 | - | 22 | 0 | 0 | 0 | 0 | 33 | 44
COc1cc(/C=C2\Oc3cc(O)ccc3C2=O)ccc1O | 31 | 0 | - | 44 | 0 | 0 | 0 | 0 | 43 | 47
COc1ccc(C2C=C(c3ccc(C)cc3)Nc3ncnn32)cc1 (centres undefined) | 41 | - | 0 | 52 | 0 | 0 | 0 | 0 | 0 | 0
O=c1nc2c(O)cccn2c2c1c(=O)[nH]c1ccccc12 | 22 | 0 | 0 | 29 | 0 | 0 | 0 | 0 | 33 | 27
C1=C(c2ccc(-c3ccccc3)cc2)Nc2ncnn2C1c1ccco1 (centres undefined) | 27 | 0 | 0 | 39 | 0 | 0 | 0 | 0 | 0 | 0
CSc1ccccc1NC(=O)CSc1nncs1 | 0 | 0 | 0 | 0 | 0 | - | - | - | - | -
Cc1ccsc1/C=C1\Oc2cc(O)ccc2C1=O | 25 | 0 | - | 50 | 0 | 0 | 0 | 0 | 40 | 52
COc1cccc(-c2ccc(SCC(=O)NC3CCCCC3)nn2)c1 | 0 | - | - | 0 | 0 | - | - | - | - | -
CCCC(=O)NC1=C(Cl)C(=O)c2ccccc2C1=O | 37 | ? | - | 71 | 0 | 61 | 0 | 99 | 90 | 29
CCCNC(=O)c1nnsc1S(=O)(=O)c1ccc(Cl)cc1 | 35 | ? | 0 | 84 | 0 | 37 | 0 | 99 | 85 | 23
